Where “and” joins values, the source holds several entries; their conditions need not be identical. Equal entries are not always repeated. In all, about 66,000 compounds went through this assay and about 720 (1.1%) were called active. Cut-off read from the data, not from the text of the source: active = normalised signal below about 0.5; inactive = the rest, inconclusive results apart. The list comes from a sample in which actives are over-represented; it also holds similar structures and randomly drawn compounds.
molecular target: Chromobox protein homolog 7 (Homo sapiens) (UniProt O95931); assay: CBX7 chromodomain binding inhibitors, primary screen, biochemical, AlphaScreen (AID 1224903); conditions: AlphaScreen His6-CBX7 / biotin-H3K27me3 peptide binding, stronger effect = lower value; z-score: measured here: z-score of CBX7 signal
Sequence (O95931 whole entry, looked up): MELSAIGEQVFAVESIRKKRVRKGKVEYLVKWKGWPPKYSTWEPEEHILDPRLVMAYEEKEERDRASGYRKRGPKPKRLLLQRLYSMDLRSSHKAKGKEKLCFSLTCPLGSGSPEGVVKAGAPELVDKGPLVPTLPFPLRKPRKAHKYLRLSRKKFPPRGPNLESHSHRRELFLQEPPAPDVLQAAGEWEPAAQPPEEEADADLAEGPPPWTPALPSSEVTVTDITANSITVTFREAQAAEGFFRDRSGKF

Compound	normalised signal (fraction of DMSO)	z-score
Cc1cc(Br)ccc1NC(=O)CNC(=O)Cn1c(C)cc2ccccc2c1=O	1.18 (inactive)	1.84
Clc1ccc2nc(-c3ccsc3)c(NC(c3ccccc3)c3ccccc3)n2c1	1.04 (inactive)	1.58
Cc1ccc2[nH]c(C)c(CCNS(=O)(=O)c3ccc(C)c(C)c3C)c2c1	0.951 (inactive)	-0.467
Cc1ccc(Nc2c(-c3ccc(Cl)cc3)nc3sccn23)c(C)c1	0.736 (inactive)	-5.27
CC(C)n1cnc2cc(NCc3ccccc3Cl)ccc21	0.463 (active)	-15.4
CCOc1ccc2nc(NC(=O)c3ccc(OC)cc3)sc2c1	1.05 (inactive)	1.46
COc1ccc(CCNC(=O)c2cccc3c2C(=O)N(Cc2cccnc2)C3)cc1OC	1.02 (inactive)	0.0167
O=C(Nc1ccc(C(F)(F)F)cc1)c1n[nH]c(=O)c2ccccc12	1.17 (inactive)	1.04
CC(C)NC(=O)c1ccc2nc(-c3ccccc3)c(-c3ccccc3)nc2c1	1.07 (inactive)	0.662
Cc1ccc(-n2c(Cc3cccn3C)nnc2SCC(=O)Nc2ccc(C)c(Cl)c2)cc1	0.926 (inactive)	-1.77
O=C(Nc1ccc(-c2nc3ccccc3o2)c(O)c1)c1cccc(F)c1	1.11 (inactive)	2.16
CCOC(=O)c1sc(NC(=O)c2ccc(OCC)cc2)nc1-c1ccccc1	0.993 (inactive)	-0.166
Cc1ccn2c(NC3CCCCC3)c(-c3cccs3)nc2c1	0.819 (inactive)	-1.46
Cn1c(C(=O)NCCCSC2CCCCC2)cc2sc(Cl)cc21	1.03 (inactive)	0.498
Cc1ccc(OCc2nc(C#N)c(N3CCCC3)o2)cc1	0.417 (active)	-10.6
CCC(C)NC(=O)c1sc2ncn(CC(=O)Nc3ccccc3OC)c(=O)c2c1C (centres undefined)	1.07 (inactive)	0.734
CN(C)S(=O)(=O)c1ccc(C(=O)Nc2nnc(C3CC3)o2)cc1	0.379 (active)	-14
CC(C)c1ccc(OCC(O)Cn2cnc3ccccc32)cc1 (centres undefined)	0.284 (active)	-13.5
COc1ccccc1Nc1nc(-c2ccc(Br)cc2)cs1	0.904 (inactive) and 0.953 (inactive)	-2.04 and -0.747
CC1CCCCN1S(=O)(=O)c1ccc(C(=O)Nc2nnc(-c3cccs3)o2)cc1 (centres undefined)	0.92 (inactive)	-1.8
COCCCNC(=O)c1c[nH]c2ccc(S(=O)(=O)N(C)c3cccc(C)c3)cc2c1=O	1.02 (inactive)	0.264

Compound	normalised signal (fraction of DMSO)	z-score
Cc1ccc(OCC(=O)Nc2ccc(S(=O)(=O)Nc3nccs3)cc2)c(Br)c1	1 (inactive)	0.0983
CCOC(=O)c1cccc(NC(=O)Cn2nc(Cc3ccncc3)c3ccccc3c2=O)c1	0.996 (inactive)	-0.0743
Cc1ccc2c(c1)N(C(C)C(=O)NCc1ccc(F)cc1Cl)C(=O)CO2 (centres undefined)	0.512 (inactive)	-8.83
CCCCCC(O)(CCN1CCCCC1)c1ccccc1 (centres undefined)	1.09 (inactive)	2.44
COc1ccc(NC2CC(=O)N(Cc3ccccc3)C2=O)cc1 (centres undefined)	1.18 (inactive)	0.412
CCOc1ccc(-n2ccnc2SCC(=O)Nc2ccc(C)cc2C)cc1	0.963 (inactive)	-0.292
CCOc1ccc(CNC(=O)C(C)N2C(=O)COc3ccc(C)cc32)cc1 (centres undefined)	0.421 (active)	-10.5
COc1ccc(OC)c(Cc2nc3cc(C)c(C)cc3[nH]c2=O)c1	0.964 (inactive)	-1.09
Cc1ccc2c(c1)C(c1ccc(F)cc1)N(C(=O)c1ccc(S(=O)(=O)N3CCCC3)cc1)CC(=O)N2 (centres undefined)	0.859 (inactive)	-1.94
O=C(c1ccc(Cl)nc1)N1CCNc2ccccc2C1	0.975 (inactive)	-0.305
O=C(Nc1ccccc1Cl)C1CCN(C(=O)c2cnn(-c3ccccc3)c2-n2cccc2)CC1	1.04 (inactive)	1.69
O=C(Cn1nc(-c2ccccc2)c2cc(Cl)ccc21)NCc1ccccc1	1.08 (inactive)	2.18
Cc1cccc(N2CCN(C(=O)C3CCC(Cn4c(=O)[nH]c5ccsc5c4=O)CC3)CC2C)c1 (centres undefined)	1.11 (inactive)	0.523
CCCCNC(=O)c1cc(Nc2ccc(CC)cc2)nc2ccccc12	0.991 (inactive)	-0.251
Cc1ccc(-c2nnc(Nc3ccc(C(=O)N(C)C)cc3)c3ccccc23)cc1S(N)(=O)=O	1.08 (inactive)	2.41
O=C(O)c1ccc(Nc2nc(-c3ccccc3)c3cc(Br)ccc3n2)cc1	1.05 (inactive)	2.04
CN(C)S(=O)(=O)c1ccc(C(=O)Nc2nnc(-c3ccccc3Cl)o2)cc1	0.145 (active)	-14.4
CCc1cc(C)cc(OCC(O)Cn2cnc3ccccc32)c1 (centres undefined)	0.88 (inactive)	-3.02
Cc1cc(Nc2ccc(C)c(C)c2)n2ncnc2n1	1.04 (inactive)	0.609
Cc1nc2sc(C(c3cccs3)N3CCc4ccccc4C3)c(O)n2n1 (centres undefined)	0.953 (inactive)	-2.28
Cn1cc(CC(=O)N2CCN(c3ccccn3)CC2)c2ccccc21	0.973 (inactive)	-0.31

Compound	normalised signal (fraction of DMSO)	z-score
CC(=O)Oc1ccc(C2CC(=O)Nc3cc4c(cc32)OCO4)cc1 (centres undefined)	0.988 (inactive)	-0.494
Cc1[nH]c2ccc(OC(F)(F)F)cc2c1CCNS(=O)(=O)c1ccc(C(C)C)cc1	0.913 (inactive)	-1.89
O=C(Nc1ccccc1F)c1cc2c(s1)-c1ccccc1OC2	1.53 (inactive)	15.1
O=C(Nc1ccccc1C(F)(F)F)N1CCN(c2ccc3nnc(-c4ccccc4)n3n2)CC1	0.759 (inactive)	-3.38
COc1ccc(C2CC(=O)N(CC(=O)Nc3ccc(C)c(Cl)c3)c3ccccc3S2)cc1 (centres undefined)	0.931 (inactive)	-1.15
Cc1ccccc1OCC(O)Cn1c(=N)n(C)c2ccccc21 (centres undefined)	1.02 (inactive)	0.641
CCc1nc2ccc(C(=O)NCC(OC)OC)cc2nc1CC	1.13 (inactive)	0.801
CCC1CCCCN1S(=O)(=O)c1ccc(C(=O)Nc2nnc(COC)o2)cc1 (centres undefined)	0.727 (inactive)	-7.33
CN(CCCNC(=O)c1cc(-c2ccncc2)nc2ccccc12)C1CCCCC1	1.17 (inactive)	1.9
COc1cccc(CNc2ccc3c(c2)ncn3C)c1	0.916 (inactive)	-1.96
CC(C)N(CCCNC(=O)C1CCC(=O)N1Cc1ccc(F)cc1)Cc1ccccc1 (centres undefined)	0.995 (inactive)	-0.146
COc1ccc(-c2nnc(NC(=O)c3ccc(S(=O)(=O)N4CCC(C)CC4)cc3)o2)cc1	0.796 (inactive)	-4.6
Cc1ccc(CNc2oc(-c3ccc(F)cc3)nc2C#N)cc1	0.934 (inactive)	-2.3
CCCCN(CC)S(=O)(=O)c1ccc(C(=O)Nc2nnc(-c3ccc(Cl)s3)o2)cc1	1.03 (inactive)	0.687
COc1ccc(CCNC(=O)CCc2c(C)nc3c(c(C)nn3-c3ccc(C)cc3)c2C)cc1OC	1.07 (inactive)	1.56
CC(=O)N1CCc2cc(S(=O)(=O)N(CCO)Cc3ccccc3)ccc21	1.17 (inactive)	1.75
Cc1cc(NC(=O)CSc2nnc(-c3ccc(Cl)s3)o2)no1	1.1 (inactive)	1.02
Cc1ccc(C(C)C)c(OCc2nnc(NC(=O)c3ccc(Br)cc3)s2)c1	1.06 (inactive)	0.262
COc1ccc(OC)c(NC(=O)CCc2c(C)nc3c(c(C)nn3-c3ccc(C)cc3)c2C)c1	0.992 (inactive)	-0.0612
Cc1ccc(NC(=O)Cn2cnc3sc(C(=O)Nc4ccc(F)cc4)c(C)c3c2=O)cc1Cl	1.09 (inactive)	2.71
CC1CCC(NC(=O)C2c3ccccc3C(=O)N2Cc2ccc3c(c2)OCO3)CC1 (centres undefined)	1.04 (inactive)	0.918

Compound	normalised signal (fraction of DMSO)	z-score
COc1cc(OC)cc(C(=O)Nc2ccc(-c3nc4ccccc4o3)c(O)c2)c1	0.956 (inactive)	-0.356
Cc1ccc(-c2nc(-c3ccccc3Cl)no2)cc1	1.16 (inactive)	1.59
Cc1ccc2c(c1)C(c1ccc(F)cc1)N(C(=O)c1ccc(C)c(C)c1)CC(=O)N2 (centres undefined)	0.316 (active)	-6.53
CCN1CCCC1CNC(=O)c1ccc2c(c1)N(Cc1ccccc1)CCS2 (centres undefined)	0.92 (inactive)	-0.106
N#Cc1nc(COc2ccc(Cl)cc2)oc1N1CCCC1	0.728 (inactive)	-11.9
Cc1sc2ncn(CC(=O)NCC(=O)NCCCN3CCOCC3)c(=O)c2c1C	1.08 (inactive)	0.741
O=C(Nc1ccc(-c2nc3ccccc3o2)c(O)c1)c1ncn[nH]1	0.308 (active)	-19.7
Cc1ccc(NC(=O)C2CCCN(S(=O)(=O)c3cccc4cccnc34)C2)cc1F (centres undefined)	1.02 (inactive)	0.516
O=C(NC1CCCC1)c1nn2c(C(F)(F)F)cc(-c3ccc(F)cc3)nc2c1Cl	1.08 (inactive)	0.569
CN(Cc1ccccc1)S(=O)(=O)c1ccc(C(=O)Nc2nnc(-c3ccccc3Cl)o2)cc1	0.095 (active)	-15.2
CC(=O)N1CCC(N(C(=O)Nc2ccc(Cl)cc2)C2CCCCCC2)CC1	1.02 (inactive)	0.287
CCOC(=O)c1ccc(NC(=O)c2c(NCc3cccs3)sc3c2CCCC3)cc1	0.674 (inactive)	-4.57
CCN(CCCNC(=O)C(C)N1C(=O)COc2ccc(C)cc21)c1ccccc1 (centres undefined)	0.631 (inactive)	-6.67
CC1(C)CC(=O)c2cc(OCC(=O)NCCCN3CCCC3)ccc2O1	0.509 (inactive)	-9.7
COc1cccc(-n2ccnc2SCC(=O)Nc2ccc(OC(F)(F)F)cc2)c1	0.995 (inactive)	-0.0932
Cc1ccc(C(=O)N2CC(=O)Nc3ccc(F)cc3C2c2ccc(F)cc2)cc1 (centres undefined)	1.01 (inactive)	0.159
CCOC(=O)c1cnc2c(C)cc(C)cc2c1Nc1ccccc1CC	1.15 (inactive)	1.45
CC1CCN(c2c(NCc3ccc(C(=O)NCc4ccccc4)cc3)c(=O)c2=O)CC1	0.993 (inactive)	-0.292
COc1cccc(C2=NOC(C(=O)NCCc3ccccc3)C2)c1 (centres undefined)	1.14 (inactive)	1.85

Reference: PubChem BioAssay AID1224903 (Bradner/Qi Labs at DFCI, 2016)
